PubChem BioAssay (Tox21)
Inconclusive results are not listed. Calls of active or inactive are those of the source. Unless noted, calls follow the shape of the dose curve; as a rule, active = well fitted curve in the direction sought with a large enough effect in the repeat runs; inconclusive = weak or mixed curves; inactive = no such curve, though single readings can be large; an effect the other way counts as inactive or inconclusive.

Experiments:
[1] = qHTS assay for small molecule agonists of the p53 signaling pathway (AID 651631; calls by dose curve; also: nearly all actives have a fitted effect of over 15% in size)
Outline: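 Fluorescence intensity from cleaved LiveBLAzer B/G substrate (2 h, room temperature) served as the signal. Beforehand, HCT-116 reporter cells bearing p53 response elements were treated 16 h at 37 °C with DMSO-dissolved compounds.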

[2] = qHTS assay for small molecules that induce genotoxicity in human embryonic kidney cells expressing luciferase-tagged ATAD5 (AID 651632); also: nearly all actives have a fitted effect of over 15% in size
Outline: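 Cells were seeded at 2,000 per well, dosed with compound, and incubated 16 hr at 37C in 5% CO2. Luciferase activity was then quantified after a 30 min room-temperature incubation with Amplite.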

[3] = qHTS assay for small molecule agonists of the p53 signaling pathway - cell viability (AID 651633; calls by dose curve;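 also: p53RE-bla HCT reporter cells with a stable beta-lactamase p53 reporter; series mostly up to about 83 µM; nearly all actives have a fitted effect of over 30% in size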)
Outline: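 p53RE-bla cells, seeded at 4,000 per well and rested 5 h at 37 C/5% CO2, received compounds in DMSO for 16 h at 37 C. CellTiter-Glo was then added, and luminescence was read after 30 min at room temperature to gauge cytotoxicity.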

[4] = qHTS assay for small molecules that induce genotoxicity in human embryonic kidney cells expressing luciferase-tagged ATAD5 - cell viability (AID 651634; calls by dose curve; also: nearly all actives have a fitted effect of over 25% in size)
Outline: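 Cells (HEK293T, luciferase-tagged ATAD5) are seeded at 2,000 per well, dosed with compound or DMSO vehicle, and incubated 15.5 hr at 37C and 5% CO2. CellTiter-Fluor is added for 30 min before fluorescence is measured.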

[5] = qHTS assay for small molecule disruptors of the mitochondrial membrane potential - cell viability (AID 720634; calls by dose curve;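 also: human HepG2 liver cancer cells; series mostly up to about 83 µM; nearly all actives have a fitted effect of over 20% in size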)
Outline: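 Cytotoxicity was measured by ATP quantitation in HepG2 wells that had first been treated with compound for 1 hr and stained with m-MPI dye; CellTiter-Glo incubation was 30 min at room temperature.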

[6] = qHTS assay for small molecule disruptors of the mitochondrial membrane potential (AID 720635)
Outline: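 HepG2 cells (2,000/well) attached overnight at 37C, then took compound for 1 hr at 37C, 5% CO2. Mito-MPS dye was added for 30 min; fluorescence was read at 490/535 nm (monomers) and 540/590 nm (aggregates).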

[7] = qHTS assay to test for compound auto fluorescence at 535 nm (green) in HepG2 cells (AID 720675)
[8] = qHTS assay to test for compound auto fluorescence at 460 nm (blue) in HEK293 cells (AID 720678)
Outline: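 Auto fluorescence in the blue band was quantified as triamterene equivalency. HEK293 cells were seeded at 2,000/well, dosed after a 4-5 hr attachment, and kept overnight at 37C before the 405/460 nm reading.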

[9] = qHTS assay to test for compound auto fluorescence at 590 nm (red) in HEK293 cells (AID 720679)
Outline: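 Autofluorescence equivalency to Rose Bengal sodium, 540/590nm, in HEK293 cells exposed overnight to 23 nL compound per well.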

[10] = qHTS assay to test for compound auto fluorescence at 535 nm (green) in HEK293 cells (AID 720680)
[11] = qHTS assay to test for compound auto fluorescence at 460 nm (blue) in HEK293 cell free culture (AID 720681)
Outline: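 Test compounds were pinned into cell-free culture medium (DMEM with 10% FBS) and fluorescence was read directly at Ex/Em 405/460 nm. Signals were expressed as fluorescence equivalents of triamterene, with DMSO vehicle as control.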

[12] = qHTS assay to test for compound auto fluorescence at 535 nm (green) in HEK293 cell free culture (AID 720682)
Outline: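 Intrinsic compound fluorescence is measured in culture medium containing 10% FBS, with excitation at 485 nm and detection at 535 nm, referenced to fluorescein.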

[13] = qHTS assay to test for compound auto fluorescence at 590 nm (red) in HEK293 cell free culture (AID 720683)
Outline: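 Tox21 10K library compounds were pinned into cell-free DMEM with 10% FBS and fluorescence was read at excitation 540 nm. Activity is expressed as Rose Bengal sodium equivalency.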

[14] = qHTS assay to test for compound auto fluorescence at 590 nm (red) in HepG2 cell free culture (AID 720684)
Outline: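 Ex 540 / Em 590 nm read of compound in cell-free MEM (10% FBS). Rose Bengal sodium reference.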

[15] = qHTS assay to test for compound auto fluorescence at 460 nm (blue) in HepG2 cell free culture (AID 720685)
Outline: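 Cell-free plates of MEM plus 10% FBS received 23 nL compound or DMSO vehicle; blue-channel (405/460 nm) intensity scored against triamterene as reference fluorophore.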

[16] = qHTS assay to test for compound auto fluorescence at 535 nm (green) in HepG2 cell free culture (AID 720686)
[17] = qHTS assay to test for compound auto fluorescence at 460 nm (blue) in HepG2 cells (AID 720687)
Outline: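 Cells (2,000/well in MEM with 10% FBS) attached overnight at 37 C, then were exposed to compound or DMSO for 1 hr at 37 C, 5% CO2. Fluorescence read at Ex/Em 405/460 nm, expressed as triamterene-equivalent signal.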

[18] = target: Glucocorticoid receptor (Homo sapiens) (UniProt P04150); assay: qHTS assay to identify small molecule agonists of the glucocorticoid receptor (GR) signaling pathway (AID 720691; active = well fitted activation curve with a large enough effect in the signal ratio in the repeat runs, not every such curve was filed as active; the % refers to the signal ratio)
Glucocorticoid receptor (Homo sapiens), sequence (P04150 whole entry, looked up): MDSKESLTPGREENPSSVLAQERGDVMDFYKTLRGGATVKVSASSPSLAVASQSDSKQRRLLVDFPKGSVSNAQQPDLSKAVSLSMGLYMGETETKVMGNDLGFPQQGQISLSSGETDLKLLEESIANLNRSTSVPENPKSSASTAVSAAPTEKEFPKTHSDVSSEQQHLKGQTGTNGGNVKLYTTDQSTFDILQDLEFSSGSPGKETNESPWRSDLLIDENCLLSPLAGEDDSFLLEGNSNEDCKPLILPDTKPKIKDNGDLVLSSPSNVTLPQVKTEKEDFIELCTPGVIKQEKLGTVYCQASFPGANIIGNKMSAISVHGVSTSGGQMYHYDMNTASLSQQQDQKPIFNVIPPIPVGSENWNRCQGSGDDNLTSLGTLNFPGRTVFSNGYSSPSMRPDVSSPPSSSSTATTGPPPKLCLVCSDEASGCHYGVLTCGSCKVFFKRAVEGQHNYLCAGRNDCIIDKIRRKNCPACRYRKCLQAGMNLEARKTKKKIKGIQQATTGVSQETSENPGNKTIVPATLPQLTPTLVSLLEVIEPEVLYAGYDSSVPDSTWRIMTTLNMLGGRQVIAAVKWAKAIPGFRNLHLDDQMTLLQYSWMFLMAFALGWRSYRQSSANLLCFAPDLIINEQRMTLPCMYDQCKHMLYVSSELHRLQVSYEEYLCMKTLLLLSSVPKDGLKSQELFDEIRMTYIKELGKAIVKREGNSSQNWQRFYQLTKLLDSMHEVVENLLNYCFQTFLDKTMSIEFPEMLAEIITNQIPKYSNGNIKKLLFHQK
Outline: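 Steps: seed GR-bla HeLa cells, incubate 4 h at 37 C/5% CO2; pin-transfer DMSO-dissolved compounds; incubate 18 h at 37 C; add LiveBLAzer B/G FRET substrate; after 2 h at room temperature, measure fluorescence.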

[19] = target: Glucocorticoid receptor (Homo sapiens) (UniProt P04150); assay: qHTS assay to identify small molecule antagonists of the glucocorticoid receptor (GR) signaling pathway (AID 720692; active = well fitted inhibition curve with a large enough effect in the signal ratio in the repeat runs, not every such curve was filed as active; the % refers to the signal ratio)
Outline: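 Antagonism was scored as loss of dexamethasone-driven (5 nM final) reporter signal in HeLa cells bearing a glucocorticoid response element–beta-lactamase construct, after 18 h compound exposure at 37 C and 2 h FRET substrate loading.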

[20] = qHTS assay to test for compound auto fluorescence at 590 nm (red) in HepG2 cells (AID 720674)
Outline: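 Intrinsic compound fluorescence in the red window (Ex/Em 540/590 nm) is measured in attached HepG2 cells exposed for 1 hr, DMSO vehicle as baseline, benchmarked to Rose Bengal sodium.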

Measured: Potency

N#CC1(N=NC2(C#N)CCCCC2)CCCCC1
not listed: [20]
inactive: all other assays above

Cc1ccccc1
inactive: [1] | [2] | [3] | [4] | [5] | [6] | [18] | [19]

Cc1cnc(C2=NC(C)(C(C)C)C(=O)N2)c(C(=O)O)c1 (stereo not drawn)
not listed: [6] | [18]
inactive: all other assays above

OC[P+](CO)(CO)CO
not listed: [6] | [8] | [18]
inactive: all other assays above

c1ccc2c(c1)sc1ccccc12
not listed: [6]
inactive: all other assays above

CCOP(=S)(S)OCC
not listed: [6] | [13] | [18]
inactive: all other assays above

CC(C)(C)NCC(O)c1ccccc1Cl (stereo not drawn)
not listed: [6] | [18]
inactive: all other assays above

COc1ccccc1N1CCNCC1
not listed: [14] | [18]
inactive: all other assays above

O=C(Cc1ccccc1)OCCc1ccccc1
inactive: all assays above

CN[C@@H](C)[C@H](O)c1ccccc1
not listed: [18]
inactive: all other assays above

O=C1CC[C@@]2(O)[C@H]3Cc4ccc(O)c5c4[C@@]2(CCN3CC2CC2)[C@H]1O5
not listed: [6] | [13]
inactive: all other assays above

Cc1nnc(-c2ccccc2)c(=O)n1N
not listed: [13]
inactive: all other assays above

CCCC(C)(COC(N)=O)COC(=O)NC(C)C (stereo not drawn)
not listed: [6] | [18] | [19]
inactive: all other assays above

O=C(O)c1cc(Cl)ccc1Cl
not listed: [13] | [14] | [19]
inactive: all other assays above

CC(Cl)C(=O)O (stereo not drawn)
not listed: [6] | [13] | [18] | [19]
inactive: all other assays above

N#CC(C#N)=C(C#N)C#N
not listed: [6] | [20]
inactive: all other assays above
